Source: PubChem BioAssay
Most compounds without a hit are left out; they make up all but 9.8% or so of the library.
HttQ103 aggreg – mutant huntingtin aggregation inhibition. 220,000 tested, 1.1% active. PC12 HttQ103-GFP aggregates, Acumen cytometry, 40 h. Potency, µM (top dose mostly 46.1 µM), without a hit: at the highest dose activity change, negative = inhibition, hits mostly inhibitors; active = well fitted curve in the direction sought with a large enough effect; inconclusive = small, poorly fitted or top-dose-only effect, or another doubt; inactive = no such curve, though single readings can be large; an effect the other way counts as inactive or inconclusive; also: potency is read from the fitted curve at half-maximal effect; % is scaled to controls: 0 for no effect and ±100 for the full control effect; nearly all actives have a fitted effect of over 60% in size
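Compounds (qHTS titration) were added to PC12 cells expressing an ecdysone-driven HTT exon 1 Q103–GFP fusion after induction with 100 nM tebufenozide. Aggregate formation was measured as GFP objects in cell lysates.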
HTT ATP protect – protects HTT-Q103 PC12 cells, measured by ATP; PC12 HTT-Q103 induced, cytoprotection, ATP luminescence, 40 h; Potency, µM (top dose mostly 56.4 µM), without a hit: cytoprotection (ATP increase), hits mostly activators; 230,000 tested, 0.14% active; active = well fitted curve in the direction sought with a large enough effect; inconclusive = small, poorly fitted or top-dose-only effect, or another doubt; inactive = no such curve, though single readings can be large; an effect the other way counts as inactive or inconclusive; also: potency is read from the fitted curve at half-maximal effect; % of control where 0% means no effect; nearly all actives have a fitted effect of over 45% in size
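PC12 cells with ecdysone-inducible HTT exon 1 Q103-GFP, induced with 100 nM tebufenozide and co-treated with library compounds in a dose series (1536-well, 1500 cells/well). Cytoprotection read as ATP content by ATPlite luminescence.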
JMJD2E inh – blocks human JMJD2E demethylase activity. Potency, µM (doses to about 57.1 µM), for the others: at the highest dose activity change, negative = inhibition, actives largely listed as inhibitors. 230,000 tested, 1.6% active. B2RXH2. JMJD2E catalytic domain, FDH-coupled NADH fluorescence (FDH is formaldehyde dehydrogenase);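 also: potency is read from the fitted curve at half-maximal effect; 0% = wells with enzyme and -100% = buffer wells without enzyme; nearly all actives have a fitted effect of over 50% in size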
Target sequence (B2RXH2 1-337 limits assumed): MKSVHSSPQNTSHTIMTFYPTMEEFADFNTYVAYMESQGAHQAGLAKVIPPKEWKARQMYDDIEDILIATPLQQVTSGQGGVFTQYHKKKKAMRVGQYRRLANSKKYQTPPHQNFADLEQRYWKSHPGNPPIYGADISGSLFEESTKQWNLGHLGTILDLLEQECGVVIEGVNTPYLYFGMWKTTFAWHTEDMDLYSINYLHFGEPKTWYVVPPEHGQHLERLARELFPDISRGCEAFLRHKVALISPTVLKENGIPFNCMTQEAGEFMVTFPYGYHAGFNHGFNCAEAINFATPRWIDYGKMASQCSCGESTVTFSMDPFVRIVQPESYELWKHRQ
HPGD inh – blocks human HPGD enzyme activity | P15428 | purified HPGD, NADH fluorescence kinetic, PGE2 substrate | Potency, µM, inactives show at the highest dose activity change, negative = inhibition, hits mostly inhibitors | 150,000 tested, 4.3% active; also: potency is read from the fitted curve at half-maximal effect; % is scaled to controls: 0 for no effect and ±100 for the full control effect
Target sequence (P15428 whole entry, looked up): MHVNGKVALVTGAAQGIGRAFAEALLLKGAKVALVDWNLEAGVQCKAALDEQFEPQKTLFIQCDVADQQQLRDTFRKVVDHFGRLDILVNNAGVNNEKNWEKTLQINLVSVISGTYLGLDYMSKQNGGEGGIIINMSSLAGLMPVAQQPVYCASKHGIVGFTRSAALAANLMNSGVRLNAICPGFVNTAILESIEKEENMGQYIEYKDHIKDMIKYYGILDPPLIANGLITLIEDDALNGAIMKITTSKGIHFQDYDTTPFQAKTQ
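NADH formation kinetics: reaction with 30 uM PGE2 and 1 mM NAD+ (final), 20 nM enzyme, Tris-HCl pH 8 with Tween 20, after 15 min compound preincubation at room temperature. Fluorescence change, last versus first of five reads.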
CBFb-RUNX1 inh – inhibitors of human CBF-beta and RUNX1 interaction; Potency, µM (top dose mostly 59.8 µM), for inactives: top-dose activity, negative = inhibition, most hits filed as inhibitors; AlphaScreen CBFb-His/RUNX1-biotin binding, biochemical; AID 1477; Q01196+Q13951; 230,000 tested, under 10 active; active = well fitted curve in the direction sought with a large enough effect; inconclusive = small, poorly fitted or top-dose-only effect, or another doubt; inactive = no such curve, though single readings can be large; an effect the other way counts as inactive or inconclusive; also: % of control where 0% means no effect
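Interaction loss through any mechanism counts as activity. Pre-formed complex of His-CBF-beta and biotin-RUNX1 (30 nM apiece) is incubated with compound 15 min, then with 50 ng nickel and 50 ng streptavidin beads for 90 min before AlphaScreen detection.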
ALDH1A1 block – blocks purified human ALDH1A1 activity; P00352; Purified ALDH1A1, NADH fluorescence, propionaldehyde substrate; Potency, µM (doses to about 75.3 µM), inactives show at the highest dose activity, negative = inhibition, hits mostly inhibitors; 220,000 tested, 7.3% active;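 also: potency is read from the fitted curve at half-maximal effect; plate controls were no enzyme wells and a reference inhibitor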
* marks the source's active call; other numbers are inactive results; ? = inconclusive; . = no result given; [ ] = remark or other dose. Unless noted, calls follow the shape of the dose curve; as a rule, active = well fitted inhibition curve with a large enough effect (not every such curve was filed as active); inconclusive = small, poorly fitted or top-dose-only effect, or another doubt; inactive = no such curve, though single readings can be large or run the other way.

SMILES | HttQ103 aggreg | HTT ATP protect | JMJD2E inh | HPGD inh | CBFb-RUNX1 inh | ALDH1A1 block
Cn1[nH]c(C(F)(F)F)c(C=Nc2ccc(Cl)cc2)c1=O | 1% | -29% | -9% | . | 0% | 3%
CSc1ccc(C(=O)C2CCCN(C(=O)CCCn3cncn3)C2)cc1 (configuration not stated) | 19%[9.22 µM] | 13%[10 µM] | 11% | . | 9% | 16µM*
O=[N+]([O-])c1cc(S(=O)(=O)Nc2ccccc2)ccc1N1CCN(c2ccc(O)cc2)CC1 | 4% | 25%[10 µM] | 3% | -20% | 0% | 32µM*
Cc1ccccc1C(=O)NCC(=O)NNC(=S)NC(=O)c1ccccc1C | -7% | . | -6% | 25µM* | -11% | -1%
CC(=O)c1cccc(NC(=O)Nc2ccc(C(=O)N3CCOCC3)cc2)c1 | 10µM* | -9%[10 µM] | -12% | 13µM* | -13% | ?
Cc1ccc(C2Nc3ccccc3C(=O)N2Cc2ccco2)cc1 (configuration not stated) | 5% | -24% | ? | ? | 3% | ?
CC(C)CC(NC(=O)COc1ccccc1)C(=O)O (configuration not stated) | -11% | ? | 8% | -4% | 2% | -2%
CCC(OC(=O)c1cccs1)C(=O)NCc1ccco1 (configuration not stated) | -4% | -3%[10 µM] | -5% | -15% | 8% | 22µM*
N#Cc1ccc(CSCC(=O)NN=C2CCCC2)cc1 | 0% | -34% | 12% | . | -5% | ?
Cc1ccc2c(n1)sc1c(-c3ccccc3)c(C#N)c(N)nc12 | 13µM* | -61% | 2% | . | 5% | -8%
O=C(c1ccccc1)N1CCCCC(Sc2nnnn2-c2ccccc2)C1=O (configuration not stated) | -6% | -2%[10 µM] | -9% | -11% | 1% | 3.5µM*
S=C(c1ccc(-c2ccc(Cl)cc2Cl)o1)N1CCCC1 | 1%[9.22 µM] | -25%[10 µM] | -26% | . | -1% | 4µM*
CC1(OC(=O)CCc2ccccc2)C(=O)C=C2C=C(c3ccc(C#N)cc3)N(CC3CC3)C=C2C1=O (configuration not stated) | 11%[9.22 µM] | 4%[10 µM] | ? | -7% | -1%[13.1 µM] | -11%[13.5 µM]
COc1ccc(CN2C(=O)/C(=C/c3ccncc3)SC2=S)cc1 | ? | -10%[10 µM] | ? | -20% | -14% | 10µM*
C/C(=N/NC(=O)CNc1ccc(C)cc1)c1ccc(Br)s1 | ? | 0%[10 µM] | 5% | -19% | 22% | 14µM*
Cc1ccccc1CSCCC(=O)NCCC1=CCCCC1 | 6% | 8%[10 µM] | -1% | 13µM* | 4% | -37%
CC(C)OC(=O)CSc1nnc(C2CCCCC2)n1N | -18%[9.22 µM] | -12%[10 µM] | 0% | . | 3% | .
O=C(CNC(=S)N(Cc1ccccc1)Cc1ccccc1F)NCc1ccccc1 | ? | 26%[10 µM] | -15% | . | -17% | 10µM*
COC(=O)c1ccc2c(=O)n(CCCCCC(=O)O)c(=S)[nH]c2c1 | ? | . | ? | ? | 0% | 14µM*
CC(C)C(NC(=O)Cc1ccccc1[N+](=O)[O-])C(C)C | -2% | 1%[10 µM] | 0% | . | 1% | 12%
CCOC(=O)C1CCCN(S(=O)(=O)c2ccc(NC(C)=O)cc2)C1 (configuration not stated) | 13%[9.22 µM] | 28%[10 µM] | -9% | . | 0% | 2.8µM*
COc1ccc(-n2c(Cn3nnc4ccccc43)n[nH]c2=S)cc1 | 10% | . | -25% | -13% | -8% | 6%
CCOc1ccccc1C(=O)Nc1cccc(-c2ccc3nncn3n2)c1 | -18% | -22% | ? | . | 0% | ?
O=C(CSc1nnc(-c2cnccn2)n1Cc1ccco1)c1ccc(Cl)cc1 | 24% | -10%[10 µM] | -2% | ? | -7% | ?
COc1ccc(/C=C/C(=O)Nc2ccc(OC)nc2)cc1 | 21% | . | 1% | -12% | 7% | -10%
SMILES | HttQ103 aggreg | HTT ATP protect | JMJD2E inh | HPGD inh | CBFb-RUNX1 inh | ALDH1A1 block
CC(=O)c1ccc(Nc2ccc(-c3ccccc3C)nn2)cc1 | 6%[9.22 µM] | -11%[10 µM] | -5% | . | 3% | 7.1µM*
Cn1c(=O)c2c(ncn2Cc2nnc(N)s2)n(C)c1=O | 5%[9.22 µM] | -25% | -4% | . | -1% | ?
O=C(O)CSc1cc(C(=O)c2ccccc2O)cn2c(=O)c3c(-c4ccccc4)csc3nc12 | 10% | -74% | 0% | . | ? | 3.5µM*
CCN(CC)c1ccc(/C=N/NC(=O)C(O)(c2ccccc2)c2ccccc2)o1 | ? | -11%[10 µM] | -16% | ? | -13% | -15%
Cc1ccc(NC(=O)CN2C(=O)S/C(=C\c3ccc(-c4cccc(C(=O)O)c4C)o3)C2=O)cc1C | 14% | . | ? | . | 11% | -15%
Cc1cccc(NC(=O)CN2CCSc3ccccc32)c1 | -19% | -1%[10 µM] | 8% | . | -13% | ?
Cc1oc(C)c2c(=O)ccc3c(c12)OC(N)=C(C#N)C3c1ccccc1Cl (configuration not stated) | ? | -18% | 18µM* | -10% | -18% | 25µM*
O=C(C(=O)N1CCOCC1)c1cn(CC(=O)N2CCc3ccccc3C2)c2ccccc12 | -6% | . | -6% | . | 6% | 20µM*
Cc1ccc(C(=O)NC(=S)Nc2ccc(Oc3ccc(Cl)cc3)cc2)cc1 | ? | -49% | -2% | -10% | -6% | 18µM*
COc1ccccc1N1CCN(C(=O)CN(C)S(=O)(=O)c2ccc3c(c2)c(=O)n(C)c(=O)n3C)CC1 | -21% | 13% | 2% | . | -4% | -2%
COc1ccc(OC)c(NC(=O)C2CCN(c3cc(-c4ccccc4)nc4ncnn34)CC2)c1 | 11% | -65% | -5% | -5% | -1% | ?
O=C(CSc1ccc(F)cc1)NC1CCCCC1 | 1% | -42% | 3% | . | 9% | 6%
Cc1ccc(-n2cc(-c3ccccc3)[nH]c2=O)cc1F | -15% | -9% | -1% | -23% | 5% | 20µM*
Cc1ccc(S(=O)(=O)CC2CSc3nc(N)cc(=O)n32)cc1 (configuration not stated) | 7% | 3%[0.074 µM] | -2% | -15% | 3% | 3%
CC(C)C(=O)Nc1cccc(C(=O)Nc2ccccc2C(=O)O)c1 | 16% | -90% | -8% | -26% | -2% | -9%
O=C(c1cnccn1)N1CCC[C@@]2(CCN(Cc3nccs3)C2)C1 | . | ? | . | -10% | . | -1%
